# Screening results: PubChem, The Scripps Research Institute Molecular Screening Center
# An excerpt weighted towards active compounds, which were near 3.5% of everything screened.
# TEAD-YAP block: TEAD-YAP interaction inhibition; 640,000 tested, 1.4% active; inhibition, % at 9.12 µM; HEK-TIYL cells, TEAD-Gal4/YAP UAS-luciferase luminescence; in the data active means inhibition above about 32%;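 further: 0% = median of test compound wells and 100% = reference inhibitor wells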
# FBW7 act: human FBW7 E3 ligase activation, primary screen; normalized activity (activation), % at 26.1 µM; AID 1259310; AlphaScreen FBW7–phospho-cyclin E peptide binding, activator screen; 650,000 tested, 0.13% active; in the data active means normalized activity above about 1.9%;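 further: purified mutant Fbw7 with reduced substrate affinity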
# MITF primary: human MITF inhibition, primary screen; O75030; AlphaScreen MITF homodimerization, bead proximity signal; inhibition, % at 2.6 µM; 650,000 tested, 0.91% active; in the data active means inhibition above about 50%;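 further: 0% = vehicle wells with protein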
# Target sequence (O75030 whole entry, looked up): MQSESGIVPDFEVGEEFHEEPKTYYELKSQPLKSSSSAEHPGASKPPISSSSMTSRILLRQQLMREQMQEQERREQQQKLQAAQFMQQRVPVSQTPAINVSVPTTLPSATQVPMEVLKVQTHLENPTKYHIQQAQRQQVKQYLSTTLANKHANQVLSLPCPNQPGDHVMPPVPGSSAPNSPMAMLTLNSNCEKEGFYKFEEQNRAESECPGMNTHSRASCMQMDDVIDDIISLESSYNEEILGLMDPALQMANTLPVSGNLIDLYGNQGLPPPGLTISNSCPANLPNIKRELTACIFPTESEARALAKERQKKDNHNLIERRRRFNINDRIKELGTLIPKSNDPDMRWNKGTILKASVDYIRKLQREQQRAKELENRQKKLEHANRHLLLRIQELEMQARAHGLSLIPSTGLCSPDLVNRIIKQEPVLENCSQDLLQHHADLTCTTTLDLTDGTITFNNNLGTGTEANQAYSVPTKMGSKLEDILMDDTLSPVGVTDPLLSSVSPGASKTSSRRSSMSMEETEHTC
# GPR151 activ: activates the human receptor GPR151; Q8TDV0; PathHunter beta-arrestin GPR151 cells, luminescence; activation, % at 11.2 µM; 650,000 tested, 1% active; AID 1508602; in the data active means activation above about 4.9%;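 further: 0% = median of compound wells and 100% = cells with positive control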
# MITF inh conf: human MITF inhibition, confirmation; shares compounds with MITF primary; AlphaScreen MITF homodimerization, biotin/His-MITF beads; AID 1259372; inhibition, % at 2.6 µM; 4,700 tested, 16% active;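 active means inhibition above a cutoff derived from the DMSO control wells, cut at about 28% in these data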;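 further: 0% = MITF dimer wells with DMSO only; inhibitors lower the bead chemiluminescence by keeping MITF from dimerizing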
# AS interf ctr: optically interferes with AlphaScreen signal. AID 1259376. 4,700 tested, 7.6% active. LysRS AlphaScreen counterscreen, signal interference, triplicate. inhibition, % at 2.6 µM. shares compounds with MITF primary;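 active means inhibition above a cutoff derived from the DMSO control wells, cut at about 30% in these data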
# Starred values were filed as active, the others as inactive; . = not tested or not shown.
SMILES,TEAD-YAP block,FBW7 act,MITF primary,GPR151 activ,MITF inh conf,AS interf ctr
COc1ccc(C(=O)N2CCN(Cc3cccc(Br)c3)CC2)cc1,-1.9,0.1,51.4*,0.4,6.4,13.5
CSc1ccc(CN2CCN(CCCc3ccccc3)CC2)cc1,1.5,-0.1,63.5*,4.1,0.1,2.6
COc1ccc(/C=N/NC(=O)C(=O)Nc2ccc(C)cc2)cc1,9.4,0.0,-8.7,-0.5,.,.
Cc1cc(C(=O)c2ccccc2)c(NC(=O)CN2CCCCC2)s1,-8.4,0.2,9.1,0.2,.,.
O=C(CN1CCN(c2ccccc2F)CC1)NCCC1=CCCCC1,-5.6,0.1,67.6*,-0.1,12.1,11.2
O=C(Cc1ccccc1)NC(c1ccco1)c1ccc2cccnc2c1O (centres undefined),30.2,-1.9,29.9,0.0,.,.
CN(CCOC(=O)/C=C/c1ccco1)Cc1ccccc1,2.1,-0.1,67.5*,-2.0,62.5*,8.7
COc1ccccc1CNCC(=O)c1ccc(OC)c(OC)c1,1.7,-0.2,68.4*,-0.4,-5.9,0.2
Cc1ccc(C)c(N2CC(C(=O)Nc3ccc(Br)cc3)CC2=O)c1 (centres undefined),4.1,0.3,-27.2,1.3,.,.
O=C(NO)c1nc[nH]c1C(=O)NO,-1.4,-0.2,98.4*,-2.1,98.9*,100.6*
COc1ccc(CN2CCN(Cc3ccc(Cl)cc3)CC2)c(OC)c1OC,10.2,-0.1,81.7*,-1.1,9.9,18.0
COCCNc1cc(-c2ccccn2)nc(-c2ccccn2)n1,21.6,-0.9,115.5*,0.7,117.8*,100.3*
CCN1CCN(C(=O)CCc2cn(C)c3ccccc23)CC1,4.2,0.1,8.1,0.1,.,.
COc1cc(C(=O)N2CCN(Cc3ccccc3[N+](=O)[O-])CC2)cc(OC)c1OC,1.7,0.2,67.1*,2.1,-16.6,-4.3
CC(=O)Nc1nc(C(=O)Nc2nc3c(s2)C(=O)CCC3)cs1,-1.6,-0.1,14.1,-1.4,.,.
Cc1ccc(C(=O)COC(=O)c2ccc(N(C)C)cc2)cc1[N+](=O)[O-],2.4,-0.3,-7.2,0.5,.,.
c1cn(-c2ccc(Nc3nc4ncnc(NCCN5CCOCC5)c4[nH]3)cc2)cn1,-6.3,-0.1,87.7*,1.2,5.8,19.6
O=C(/C=C/c1cccc(F)c1)N1CC[C@H]2[C@H](CCC(=O)N2Cc2cccc(F)c2)C1,10.0,0.1,-5.3,-0.9,.,.
O=C(Nc1ccc(NC(=O)c2cccc3ccccc23)cc1)c1ccco1,-11.7,0.1,-4.9,0.8,.,.
Cc1ccc(CN2CCc3nnc(CNC(=O)c4ccccn4)n3CC2)cc1,11.3,0.0,7.6,-0.9,.,.
Cc1ccc(CN2CCN(C(=O)c3cccnc3)CC2)cc1,9.5,-0.1,53.8*,-0.9,-2.7,-5.8
Clc1ccc(-n2cc(-c3ccccc3)c3c(NCCCN4CCOCC4)ncnc32)cc1,2.8,0.0,3.5,-0.3,.,.
Cc1[nH]c2c(-n3c(C)cc(C(F)(F)F)cc3=O)cccc2c1C,3.4,-0.1,52.7*,1.0,9.2,11.7
O=C(Cc1cn(-c2ccc(Cl)nn2)c2ccccc12)NCc1ccccc1,-9.4,0.0,71.6*,0.9,7.6,4.8
CCN(CC(=O)Nc1ccc(C(C)=O)cc1)CC(=O)Nc1ccc2c(c1)OCCO2,-0.8,-0.2,80.1*,0.2,9.3,11.6
SMILES,TEAD-YAP block,FBW7 act,MITF primary,GPR151 activ,MITF inh conf,AS interf ctr
COc1cccc(CN2CCN(C(=O)c3cccc4ccccc34)CC2)c1OC,-3.5,0.3,53.7*,-2.0,9.6,-11.6
Cc1nc2ccccc2n1CC1CCN(C(=O)CN2C(=O)CCC2=O)CC1,-2.3,-0.4,64.8*,0.4,5.0,21.8
CN1C(=O)/C(=C2\SC(=Nc3ccc(F)cc3)NC2=O)c2cc(Br)ccc21,0.9,-0.1,50.8*,1.6,3.1,-8.6
N/C(=N\N=C(/N)c1ccccn1)c1ccccn1,60.9*,-1.0,107.3*,-6.5,100.1*,100.3*
COc1ccc(NC(=O)CCC(=O)N/N=C/c2cccc(Cl)c2)cc1,3.1,0.0,-11.2,0.3,.,.
CCC(=O)c1ccccc1OCCN1CCN(CC)CC1,-2.4,-0.2,68.2*,2.8,14.5,17.6
Cc1ccc2nc(/C(C#N)=C/c3cc([N+](=O)[O-])ccc3O)[nH]c2c1,-4.3,0.2,10.9,0.2,.,.
CCC(C1=C(O)CC(C)(C)CC1=O)C1C(=O)CC(C)(C)CC1=O (centres undefined),8.0,-0.1,52.6*,-0.6,2.2,1.1
Clc1ccc(CNC2CCN(Cc3ccccc3)CC2)cc1,6.7,-0.1,-11.5,0.9,.,.
Cc1cc(C)n(Cc2ccc(C(=O)N3CCC[C@@H]4CN(C(=O)C(C)C)CC[C@H]43)cc2)n1,3.1,-0.1,-4.5,0.4,.,.
CCC(N)(CCC(=O)O)C(=O)O (centres undefined),.,-0.1,-10.4,-2.3,.,.
O=S(=O)(c1ccc(F)cc1)N1CCN(C2CCCCC2)CC1,15.3,-0.1,84.8*,2.3,1.0,12.1
COc1ccc(CCN2CCc3nc4ccncc4cc3C2)cc1,1.9,0.8,51.1*,1.0,23.5,34.0*
COC(=O)c1ccc(/C=c2\sc3nc4cc(C)c(C)cc4n3c2=O)cc1,3.9,-0.1,6.1,1.1,.,.
c1ccc(-c2cc(NCCCn3ccnc3)nc(-c3cccnc3)n2)cc1,15.4,-0.7,53.4*,1.2,24.1,38.8*
O=C(NNC1CC(=O)N(c2ccc(Cl)cc2)C1=O)c1ccc(Br)cc1 (centres undefined),1.3,0.6,1.4,0.4,.,.
CN(C)c1ccc(NC2CC(=O)N(c3cccc(Cl)c3)C2=O)cc1 (centres undefined),4.3,0.1,18.2,-0.4,.,.
O=C1CCCCN1c1cccc(NS(=O)(=O)c2ccccc2)c1,0.2,0.1,4.3,-0.5,.,.
CCCCc1ncc(CN2CCC3(CCC(CNC(=O)c4ccccc4)O3)CC2)[nH]1 (centres undefined),-5.9,-0.2,84.1*,2.9,0.3,1.9
COc1cc(CN2CCN(Cc3cccc(OC)c3OC)CC2)c([N+](=O)[O-])cc1OC,-8.6,0.0,51.9*,0.3,4.2,2.9
CCN(CCN(C)C)Cc1ccc(Cl)c(Cl)c1,-5.0,-0.4,54.1*,0.7,3.1,-5.2
COCCNC(=S)NC(=O)c1cccc([N+](=O)[O-])c1,12.8,0.8,16.5,-1.9,.,.
Cc1ccc2c(CSc3nc(N)cc(N)n3)cc(=O)oc2c1,-10.3,-0.2,8.1,1.2,.,.
CC(=O)Nc1ccc(NC(=O)c2cnc(-c3csc4ccccc34)s2)cc1,-3.6,0.0,-2.9,-3.0,.,.
COc1ccc(CN2CCN(C(=O)c3ccc(F)cc3)CC2)c(OC)c1,-2.8,-0.2,48.5,-0.6,.,.
SMILES,TEAD-YAP block,FBW7 act,MITF primary,GPR151 activ,MITF inh conf,AS interf ctr
O=C(CC(=O)c1c[nH]c2ccccc12)c1ccccc1,-10.1,0.2,15.6,1.7,.,.
O=C(/C=C/c1cccc2ccccc12)Nc1ccccc1,-63.1,0.2,16.1,-1.1,.,.
O=C(COc1ccccc1F)OCCN1CCCC1,-7.6,0.5,56.9*,-0.9,5.5,5.7
CCCc1nnc(-c2cc3ccccc3n2CC(=O)Nc2ccc(F)cc2)o1,-5.9,-0.1,-11.1,1.1,.,.
C/C(=N\NS(=O)(=O)c1ccc(C)cc1)c1c(O)c2ccccc2oc1=O,2.5,0.3,13.5,-0.5,.,.
COc1ccc(CC(=O)Nc2cc(-n3c(C)nc4ccccc4c3=O)ccc2F)cc1OC,26.1,0.0,12.2,-0.7,.,.
